Assay results: PubChem BioAssay AID504451 (NMMLSC, 2011)
Out of some 2,000 compounds screened, about 80 (4%) were called active.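 Rule for the calls: active = aptamer displacement above 40%, near three times the noise of non-fluorescent compounds, on plates passing quality checks; inactive = the rest.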 Not all results are given here.

These compounds were tested against Beta-adrenergic receptor kinase 1 (Homo sapiens) (UniProt P25098) (assay: RNA aptamer-GRK2 binding blockers – biochemical, cherry pick 1, bead flow cytometry, confirmation (AID 504451;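 note: negative values mostly reflect intrinsic compound fluorescence rather than true enhancement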)). Settings: bead-bound GRK2, FAM-aptamer displacement, at 10 µM, active compounds read high.
Beta-adrenergic receptor kinase 1 (Homo sapiens), sequence (P25098 whole entry, looked up): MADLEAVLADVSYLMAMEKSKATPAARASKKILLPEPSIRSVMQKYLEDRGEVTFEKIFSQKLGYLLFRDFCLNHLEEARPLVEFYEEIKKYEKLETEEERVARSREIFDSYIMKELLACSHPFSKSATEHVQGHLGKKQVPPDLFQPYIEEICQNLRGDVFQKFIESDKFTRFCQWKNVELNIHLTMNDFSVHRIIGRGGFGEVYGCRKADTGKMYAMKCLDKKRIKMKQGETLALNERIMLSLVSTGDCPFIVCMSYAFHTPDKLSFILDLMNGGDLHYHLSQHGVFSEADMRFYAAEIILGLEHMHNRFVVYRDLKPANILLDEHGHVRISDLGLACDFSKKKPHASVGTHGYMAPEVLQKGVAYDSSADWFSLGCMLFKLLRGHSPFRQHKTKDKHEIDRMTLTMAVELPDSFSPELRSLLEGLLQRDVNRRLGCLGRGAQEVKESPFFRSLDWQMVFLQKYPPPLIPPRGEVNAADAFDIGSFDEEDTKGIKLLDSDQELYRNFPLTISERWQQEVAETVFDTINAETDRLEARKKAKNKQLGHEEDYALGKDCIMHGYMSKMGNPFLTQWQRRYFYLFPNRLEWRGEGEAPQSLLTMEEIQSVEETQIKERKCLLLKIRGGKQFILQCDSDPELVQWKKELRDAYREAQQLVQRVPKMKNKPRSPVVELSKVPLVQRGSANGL

Aptamer displacement, active:
CCN1/C(=C/c2ccc3ccc(C)cc3[n+]2CC)Sc2ccccc21 65.9%
CCN1/C(=C\c2ccc3ccccc3[n+]2CC)Sc2cc(C)ccc21 75.6%
C=C(C)C(=O)Nc1cccc(C2=NOC3(C2)C[C@H](C(N)=O)N(C(=O)C(c2ccccc2)c2ccccc2)C3)c1 (stereo partly drawn) 80.5%
CCC(=C/c1sc2ccc3ccccc3c2[n+]1C)/C=C1\Sc2ccc3ccccc3c2N1C 101%

Aptamer displacement, inactive:
CCOc1ccccc1C(=O)NCc1ccco1 -1.88%
COc1ccc(Nc2nc(-c3cccnc3)nc3ccccc23)cn1 4.02%
CCOC(=O)c1sc2nc(CSc3ccccc3)[nH]c(=O)c2c1C -0.46%
Nc1ccc2nc3c(=O)[nH]c(=S)[nH]c3nc2c1 33%
Cc1cccc(NC(=O)C2CCCN(C(=O)NCc3ccccc3)C2)c1C (stereo not drawn) -2.02%
COCCCNC(=O)CNC(=O)c1nn(-c2ccc(OC)cc2)c(=O)c2ccccc12 -4.54%
OC(CN=c1sc2ccccc2n1CC(O)COc1ccccc1)COc1ccccc1 (stereo not drawn) 1.11%
Cn1c(=O)c2c(nc(N3CCOCC3)n2CCNC2=NCCC2)n(C)c1=O 5.84%
CCOC(=O)C(C)n1cnc2scc(-c3ccc(C)c(C)c3)c2c1=O (stereo not drawn) 0.17%
Cc1ccc(C(CNC(=O)Nc2cccc(C)c2)N2CCN(C)CC2)cc1 (stereo not drawn) -1.91%
O=C(O)c1ccc2c(c1)C(=O)N(c1ccc(/C=C/C(=O)c3ccccc3)cc1)C2=O 0.79%
O=C(c1ccc(Cl)cc1)c1ccc(OCC(O)CN2CCCCC2)cc1 (stereo not drawn) -0.78%
Cc1ccccc1-c1nnn(CC(=O)c2ccc(S(=O)(=O)N3CCCC3)cc2)n1 -1.24%
O=C(NCc1ccccc1)c1cccc(NC(=O)C2CCCCC2)c1 0.14%
C/C(=N\OCC(=O)O)c1ccc(Cl)cc1 -4.26%
O=C(COC(=O)c1ccc(F)cc1F)Nc1ncccn1 39.1%
COc1ccccc1NC(=O)CSc1nc2sc3c(c2c(=O)n1-c1ccccc1)CCN(C)C3 1.27%
COc1cc(C(=O)OCC(=O)N(CC(C)C)C2CCS(=O)(=O)C2)ccc1OCC(C)C (stereo not drawn) -1.87%
O=C(CCS(=O)(=O)c1ccc(Br)cc1)NCCc1ccc(Cl)cc1 28%
COc1ccc(Cl)cc1NC(=O)CCS(=O)(=O)c1cc2c(cc1C)NC(=O)CO2 1.91%
Cc1ccc(S(=O)(=O)CCC(=O)Nc2nnc(CC(C)C)s2)cc1 2.47%
O=C1C2N=NN(CC(=O)N3N=C(c4cccc5ccccc45)CC3c3ccccc3)C2C(=O)N1c1ccccc1 (stereo not drawn) 0.13%
NC(=O)C1CCN(C(=O)c2ccc3c(=O)n(Cc4cccc(Br)c4)c(=S)[nH]c3c2)CC1 2.04%
COc1ccc(NC(=O)CN(C)C(=O)c2cc(-c3ccc(C)o3)nc3ccccc23)cc1 1.02%
COC(=O)c1ccc(C)c(NC(=O)C2CC(=O)N(C3CCCC(C)C3C)C2)c1 (stereo not drawn) -1.41%
COCCn1c(C)cc(C(=O)CN2c3cccc4cccc(c34)S2(=O)=O)c1C 5.59%
Cc1nc(C(=O)NCc2ccccc2)sc1C1(C)CC(c2cccnc2)=NO1 (stereo not drawn) -1.29%
Cc1ccc(-c2nn(-c3ccccc3)cc2/C=C2\SC(=S)N(CCCCCC(=O)O)C2=O)o1 -4.86%
CC(C)CN(C(=O)c1cccc(S(=O)(=O)N2CCCCC2)c1)C1CCS(=O)(=O)C1 (stereo not drawn) 0.16%
O=C(Oc1ccc(Br)cc1)c1cccnc1 -1.31%
CN/C(=C\[N+](=O)[O-])NCCSCc1csc(CN(C)C)n1 1.33%
Cc1nn(Cc2ccc(F)cc2)c(C)c1NC(=O)c1noc2c1CCc1ccccc1-2 12.1%
O=S(=O)(Nc1ccc(-c2ccc(N3CCOCC3)nn2)cc1)c1cc(Cl)ccc1Cl 1.37%
O=C(NCC12CC3CC(C1)CC(CNC(=O)N1CCCC1)(C3)C2)N1CCCC1 -0.31%
CC(=O)N1CC[n+]2c(-c3ccc([N+](=O)[O-])cc3)csc21 -2.74%
CN(CC(=O)Nc1ccc(N2CCOCC2)cc1)CC(=O)Nc1ccccc1[N+](=O)[O-] -1.83%
O=C(Nc1nnc(-c2ccccc2)o1)c1cccc(S(=O)(=O)N2CCOCC2)c1 -3.8%
Cc1ccc(N2C(=O)C3N=NN(CC(=O)N4N=C(c5cccc6ccccc56)CC4c4ccccc4)C3C2=O)cc1 (stereo not drawn) -6.3%
Cc1cc2cc(CNC(=O)c3cccs3)ccc2[nH]1 11.7%
O=c1[nH]c(SCc2ccccc2)nnc1-c1ccccc1 -4.45%
CSc1ccc(/C=C2\NC(=O)NC2=O)cc1 -11.5%
O=C(NC(=O)c1cc(OCC(F)(F)F)ccc1OCC(F)(F)F)Nc1ccccc1 2.33%
CNS(=O)(=O)c1cccc(C(=O)NCC2CCCCC2)c1 3.13%
Cc1cc(C(=O)NC2CCN(Cc3ccccc3)CC2)n[nH]1 -6.63%
CCCc1nc2ccccc2c(=O)n1NC(=O)c1c(O)c2ccccc2[nH]c1=O -0.69%
Cn1c(=O)[nH]c(=O)c2c1nc(N1CCN(C(c3ccccc3)c3ccccc3)CC1)n2CCO -8.5%
COc1cccc(CN(C)CC(=O)Nc2sc3c(c2C#N)CCC3)c1 -0.98%
Cc1cc(/C=C2\SC(=O)N(C)C2=O)c(C)n1-c1cccc(C(=O)O)c1 10.9%
O=C(c1cnn(-c2ccc(Cl)cc2)c1)c1ccccc1O 0.64%
CC(=O)c1ccc(OCC(O)CN2CCN(S(=O)(=O)c3cccc(Br)c3)CC2)cc1 (stereo not drawn) -3.98%
Cc1ccccc1CN1CCN(CC(=O)NCc2ccccn2)C1=O 0.03%
CC(C)Cn1c(CN(Cc2ccccc2)Cc2ccccc2)nc2c1c(=O)n(C)c(=O)n2C 0.47%
COc1cc(C(=O)NCc2ccc3c(c2)cc(C)n3C)cc(OC)c1OC 0.16%
COc1ccc(-n2nc(C(=O)NCC(=O)N3CCCCCC3)c3ccccc3c2=O)cc1Cl -1.64%
CSc1nc2ccccc2c(=O)n1Cc1ccc(F)cc1 1.65%
COC(=O)N/N=C/c1ccc(/C=N/NC(=O)OC)cc1 -0.84%
O=C(c1cc2cc(F)ccc2[nH]1)N1CCN(c2ccc(F)cc2)CC1 -3.05%
Cc1nc(Nc2ccccc2F)c2nnn(Cc3ccccc3Cl)c2n1 0.75%
O=C(CCNC(=O)c1ccccc1)NN=Cc1ccc(Br)o1 8.12%
COc1ccc(Nc2cc(Sc3ccc(OC)cc3)ncn2)cc1 -1.93%
CCN1C(=O)[C@H]2[C@@H](c3ccc(-c4ccc(OC)cc4)cc3)N[C@@](Cc3ccccc3)(C(=O)OC)[C@H]2C1=O -7.18%
CCCCn1nc(C(=O)OCC(=O)Nc2sccc2C(N)=O)c2ccccc2c1=O -3.95%
O=C(Nc1ccc(-c2nnc(-c3ccccc3)o2)cc1)c1ccc(Br)o1 0.23%
CCOC(=O)C1CCCN(Cc2nc(N)nc(Nc3ccc(C)cc3)n2)C1 (stereo not drawn) 0.86%
CCOCCCNC(=O)C(NC(=O)CNC(=O)c1ccccc1)c1ccc(OC)cc1 (stereo not drawn) -2.56%
O=C(NCc1ccccc1Cl)c1ccc2c(=O)n(CC3CCCO3)c(=S)[nH]c2c1 (stereo not drawn) -1.07%
Cc1csc(=O)n1CC(=O)OCC(=O)N(CC(C)C)c1c(N)n(Cc2ccccc2)c(=O)[nH]c1=O -4.19%
CN(Cc1ccccc1)C(=O)c1cccc(C(=O)N(C)Cc2ccccc2)c1 -0.51%
COc1ccc(C(=O)NCCNc2ccc([N+](=O)[O-])cn2)cc1 -0.48%
COc1ccc(N2CCN(C(CNS(=O)(=O)c3ccc(C)cc3)c3ccccc3)CC2)cc1 (stereo not drawn) -2.82%
O=C(NNc1ncnc2c1cnn2-c1ccccc1)c1ccco1 -5.21%
CC(NC(=O)C1CCCN(S(=O)(=O)c2ccc(-n3cnnn3)cc2)C1)c1ccc(F)cc1 (stereo not drawn) 1.56%
O=C(COc1ccccc1)NCCc1nc2ccccc2[nH]1 22.4%
C/C(=N\Nc1nc2ccccc2[nH]1)c1cccs1 -0.6%
